The source made the active and inactive calls. Calls come from the whole dose curve; as a rule, active = well fitted activation curve with a large enough effect; inconclusive = small, poorly fitted or top-dose-only effect; inactive = flat fitted curve, though single readings scatter.

The experiment is described as follows: Cellular Toxicity (caspase-3) Mesangial (AID 660).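 Note: combined caspase 3 and 7 activity read by Caspase-Glo luminescence; cells exposed to compound for 16 h before the caspase read.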 The following applies: mesangial cells, normalized: DMSO 0%, 100 µM tamoxifen 100%; series mostly up to 91.7 µM. The text has this:
NIH Chemical Genomics Center [NCGC]
NIH Molecular Libraries Screening Centers Network [MLSCN]
National Institutes of Environmental Health Sciences [NIEHS]
National Toxicology Program [NTP]
We have developed a 1536-well cell-based assay for quantitative high throughput screening (qHTS) against a number of cell lines to determine in vitro caspase 3/7 of small molecules. This particular assay uses the mesangial cell line which is derived from normal human renal glomeruli.
NCGC Assay Protocol Summary:
The Caspase-Glo 3/7 assay (Promega) is a homogeneous method to measure caspase-3 and caspase-7 activities in cultured cells. The quantitation of caspase 3/7 activity is based on the cleavage of a peptide-aminoluciferin substrate. After caspase cleaves the substrate the free aminoluciferin is liberated and serves as the substrate of luciferase, which generates the light. The luminescent signal is proportional to amount of caspase 3/7 activity present.
Using the Caspase-Glo 3/7 assay, the amount of caspase 3/7 activity was measured in the mesangial cell line with complete culture medium following compound treatment for 16 hours. The assay was performed in opaque white 1536-well plates. In the screen, tamoxifen and doxorubicin were used as positive controls. Library compounds were measured for their ability to cause the activation of caspase 3/7 in the cell line, as reflected by an increase in luminescence signal, in a concentration-dependent manner. Data were normalized to the controls for basal activity (DMSO only) and 100% stimulation (100 uM tamoxifen). AC50 values were determined from concentration-response data modeled with the standard Hill equation.
qHTS protocol for caspase 3/7 assay in mesangial cell line
[Step] [Parameter] [Value] [Description]
1. Reagent; 5 uL; 1000 mesangial cells/well
2. Time; 5 hr; 37 °C incubation
4. Controls; 23 nL; Tamoxifen 0.23 uM to 100 uM & doxorubicin 7.0 pM to 100 uM
5. Time; 16 hr; 37 °C incubation
6. Reagent; 5 uL; Caspase-Glo 3/7 reagent
7. Time; 20 min; Room Temperature
8. Detection; Luminescence; Viewlux plate reader
Keywords: caspase 3/7, apoptosis, mesangial cell line, luminescence, NTPHTS, NTPHTS_NCGC, NIEHS, EPA, DSSTox, MLSMR, MLSCN, NIH Roadmap, qHTS, NCGC
In the case of `C=CCCl`, the compound was called inactive.
In the case of `Cc1ccc(N)cc1N`, the compound was called inactive.
Take `Cc1cc(-c2ccc(N)c(C)c2)ccc1N`: the compound was classed as inactive.
Take `CC(C)CON=O`: the result was inactive.
Turning to `CC(C)(C)c1ccccc1O`, the result was inactive.
As to `CCCCCCCCCCCOC(=O)c1ccccc1C(=O)OCCCCCCCCCCC`, the result was inactive.
As for `Oc1cc(Cl)c(Cl)c(Cl)c1Cl`, the entry is “inactive”.
Consider `ClCc1ccccc1`, for which the compound was classed as inactive.
On to `CNC(=O)O/N=C/C(C)(C)S(C)=O` (stereo not given), for which the call was inactive.
Turning to `N#C/C=C/C#N`, the outcome was inactive.
Regarding `C=CC(=O)OCC(C)C`, the call was inactive.
As to `Brc1cccc(-c2ccccc2)c1`, the outcome was inactive.
In the case of `OC[P+](CO)(CO)CO`, the result was inactive.
As for `COc1cc(-c2ccc(N)c(OC)c2)ccc1N`, the entry is “inactive”; as for `CCOP(=S)(OCC)Oc1nc(Cl)c(Cl)cc1Cl`, “inactive”.
With `c1ccc2c(c1)CCNC2` the entry was “inactive”; with `C1CC2OC2CC1C1CO1` (stereo not given), “inactive”; with `Cl/C=C/Cl`, “inactive”.
As for `O=C(O)C(Cl)Br` (stereo not given), the entry is “inactive”; as for `Cl/C=C/CCl`, “inactive”.
`O=[N+]([O-])c1cccc(O)c1`: the outcome was inactive.
Turning to `Nc1cc(Cl)cc(Cl)c1`, the compound was classed as inactive.
In the case of `O=[N+]([O-])c1ccc2c3c(cccc13)CC2`, the result was inactive.
Regarding `Cc1ccc(N)c(N)c1`, the compound was classed as inactive.
Regarding `Cl/C=C\Cl`, the compound was classed as inactive.
With `CCC#N`, the result was inactive.
As to `C/C=C/CC#N`, the outcome was inactive.
`ClCCOCCCl`: the outcome was inactive.
As for `ClC(Cl)Br`, the result was inactive.
Regarding `O=Cc1ccc2c(c1)OCO2`, the outcome was inactive.
As to `CC(=O)[O-].CC(=O)[O-].CC(=O)[O-].[Cr+3]`, the call was inactive.
`OCCBr`: the result was inactive.
With `CC(C#N)CCC#N` (stereo not given), the call was inactive.
Consider `Oc1cccc(Cl)c1`, for which the call was inactive.
Regarding `Nc1ncc([N+](=O)[O-])s1`, the call was inactive.
Regarding `CC(C)(Cl)Cl`, the call was inactive.
As for `C=CC(=O)OCCN(C)C`, the compound was called inactive.
For the compound `O=[N+]([O-])c1cc(Cl)c(Cl)cc1Cl`, the result was inactive.
On to `CCOS(C)(=O)=O`, for which the outcome was inactive.
In the case of `CC(C)OC(=O)Cc1ccccc1`, the call was inactive.

For the origin of these results see PubChem BioAssay (NCATS).
